Results reported in PubChem BioAssay AID743398 (Broad Institute, 2014).
Hit rate of the full screen: of about 300,000 compounds, about 3,600 (1.2%) were called active. The sample as a whole holds a higher share of actives than the screen did. Values without a mark were called inactive. Rule as the data show it: active = activation above about 30% (passing the limit was not always enough); inconclusive = no clear call, values can overlap the other calls.

experiment: Wnt/beta-catenin pathway activators, primary screen, cell-based, plate reader, single point (AID 743398); details: Wnt/beta-catenin reporter cell assay, activator, at 9.35 µM, hits give high values;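 also: 0% = neutral control wells and 100% = positive control wells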

Row | SMILES | activation
1 | O=C(c1ccc(N2CCOCC2)c([N+](=O)[O-])c1)N1CCN(c2ccccc2F)CC1 | -6.11%
2 | CCOc1ccc2[nH]c(=S)sc2c1 | 6.79%
3 | O=C(CSc1ccc([N+](=O)[O-])cn1)Nc1ccc(N2CCOCC2)cc1 | 34.8% (active)
4 | Cc1nc(NC(=O)c2ccc3c(c2)OCCO3)ccc1Br | 48.4% (active)
5 | COc1cc(C(O)c2nc3ccccc3n2C)cc(OC)c1OC (centres undefined) | -0.72%
6 | O=C(c1ccco1)N1CCN(C(=O)c2cc(-c3ccccc3F)no2)CC1 | 1.22%
7 | COc1cccc(OCc2cc(C(=O)N3CCN(C(=O)c4ccco4)CC3)no2)c1 | 31.4% (active)
8 | COC(=O)c1c(-c2ccc(OC)cc2)c2c(c3c4ccccc4n(S(=O)(=O)c4ccc(C)cc4)c13)C(=O)N(C)C2 | -6.59%
9 | Cc1cccc(-c2noc(-c3ccc(F)cc3)n2)c1 | 51% (active)
10 | Cc1ccc(S(=O)(=O)N2CCN(C(=O)Cn3c(=O)cnc4ccccc43)CC2)c(C)c1 | 68.6% (active)
11 | COC(=O)c1ccc(OC(=O)c2cnccn2)cc1 | -1.23%
12 | COc1ccc(C2Nc3ccccc3C(=O)N2Cc2ccccc2)cc1Cn1nnc2ccccc21 (centres undefined) | -5.17%
13 | CC1CCN(C(=O)COC(=O)c2cc(=O)[nH]c3ccccc23)CC1 | -3.48%
14 | Cc1ccc(S(=O)(=O)N2CCN(C(=O)COC(=O)c3c(C)cc(C)cc3C)CC2)c(C)c1 | -2.2%
15 | COC(=O)C1=C(C)N(Cc2cccc(C(F)(F)F)c2)C(=NCc2ccccc2)NC1c1ccccc1C(F)(F)F (centres undefined) | -15.6%
16 | CC(C)Cc1cc(C(=O)Nc2cc(Br)ccc2O)no1 | 44.3% (active)
17 | O=C(NC1CCCCC1)C(c1cc2ccccc2o1)n1c(=O)c(-c2ccco2)nc2ccccc21 (centres undefined) | 2.44%
18 | c1ccc2c(c1)nnn2-c1ccncc1 | -1.47%
19 | Cc1nc2cc(NC(=O)CSc3nc4c(C)cccc4cc3C#N)ccc2s1 | -2.44%
20 | COc1ccc(C(=O)Nc2ccccc2C(=O)N/N=C/c2ccc(O)c(OC)c2)cc1 | -6.14%
21 | CC(=NNC(N)=O)c1ccc(Cl)c(-n2cccc2)c1 | -7.68%
22 | CC(=O)Nc1cnc(-c2ccc(O)cc2C)cn1 | -0.836%
23 | COc1ccccc1OCC(=O)O/N=C(\N)c1ccccn1 | 55.9% (active)

Row | SMILES | activation
24 | NC(=O)c1c(NC(=O)c2ccccc2)sc2c1CCCC2 | 1.12%
25 | O=S1(=O)c2ccc(Br)cc2-n2nncc2CN1Cc1cccc(Cl)c1 | -0.853%
26 | Cc1ccc(C(=O)N/C(=C/c2cccs2)C(=O)NCC2CCCO2)cc1 (centres undefined) | -12.8%
27 | CCc1cccc(CC)c1N1C(=O)CC(Sc2ccccc2N)C1=O (centres undefined) | 2.41%
28 | CSCCC(c1nnnn1Cc1ccccc1)N1CCN(C/C=C/c2ccccc2)CC1 (centres undefined) | -2.2%
29 | O=C(CNC(=O)c1ccccc1)Oc1ccc([N+](=O)[O-])cc1 | -0.597%
30 | COc1ccc(OCc2cc(C(=O)NCC3(C)COC3)no2)c(Cl)c1 | 7.69%
31 | CC(Sc1ccc(S(=O)(=O)N2CCN(C)CC2)cn1)C(=O)NC1CCCC(C)C1C (centres undefined) | -1.63%
32 | Cc1ccnc(NC(=O)CCNS(=O)(=O)c2ccc(C)c(C)c2)c1 | 35.8% (active)
33 | c1ccc(C2=Nc3cccc4cccc(c34)N2)cc1 | -4.88%
34 | Cc1ccc(C(=O)NNC(=O)c2cccs2)cc1 | 6.9%
35 | Cn1c(SCc2c(F)cccc2Cl)nnc1-c1cnccn1 | 41.7% (active)
36 | COc1ccccc1N1CCN(/N=C\C(Br)=C\c2ccccc2)CC1 | 7.85%
37 | COc1ccc(OCCCn2cccc2/C=C2/C(=N)N3OC(C)=CC3=NC2=O)cc1 | 21%
38 | CCCn1c(CCNc2nc(-c3ccc(OC)cc3)cs2)nc2ccccc21 | 1.69%
39 | O=C(NC1CCCCC1)c1cc(C2CC2)on1 | 24.8%
40 | O=C(Nc1ccncc1)c1cc2ccccc2o1 | -4.19%
41 | COC(=O)c1ccc(-n2cnc3ccccc32)nc1 | 41.6% (active)
42 | c1c2c(cc3sc(N4CCCCC4)nc13)OCCO2 | 1.11%
43 | CS(=O)(=O)N1CCc2nc(-c3ccccc3)sc2C1 | 35.7% (active)
44 | COc1ccc(Sc2ccc(NC(=O)c3cccc(Cl)c3)cc2C#N)cc1 | -0.516%
45 | CCN1C(=O)[C@@H]2[C@@H]3CN(S(=O)(=O)c4ccccc4C)[C@@H](c4ccc(Cl)cc4)[C@@H]3C(=O)C[C@@H]2C1=O | -1.76%
46 | COc1cc(Cl)ccc1OCc1cc(C(=O)N2CC[C@@H]3CCCC[C@H]3C2)no1 | 18.3%

Row | SMILES | activation
47 | COc1cccc(CNc2nc3cc(-c4csc5ccccc45)sc3c(=O)n2C)c1 | -2.71%
48 | COc1ccc(/C=N/Nc2ccccc2C(=O)O)cc1 | 42.5% (active)
49 | Cc1cc(N2CCN(C(=O)OC(C)(C)C)C[C@H]2C)ccc1N1CCN(Cc2ccccc2)[C@H](C)C1 | -18.5%
50 | Cc1cc(OCc2cc(C(=O)NCc3cc(C(C)C)no3)no2)cc(C)c1Cl | 40.5% (active)
51 | O=C(Oc1ccc(-c2nc(-c3ccccn3)no2)cc1)c1ccccc1 | 1.55%
52 | CCCCOCC1CN(CCCC)S(=O)(=O)c2c(Oc3ccc(F)cc3)cccc2O1 (centres undefined) | -5.54%
53 | Nc1[nH]c(C(=O)c2ccccc2)c(-c2ccc(Cl)cc2Cl)c1C(=O)c1ccccc1 | 3.74%
54 | c1cc(-c2ccc3[nH]ccc3c2)n2ccnc2c1 | 3.12%
55 | COC(=O)c1c(-c2ccc(OC)cc2)c2c(c3c4cc(OC)ccc4n(S(=O)(=O)c4ccc(F)cc4)c13)C(=O)N(C)C2 | -8.37%
56 | O=C(COc1ccc([N+](=O)[O-])cc1)Nc1ccc(N2CCCC2)cc1 | -2.41%
57 | Cc1c(C(=O)NCc2ccc(C#N)cc2)sc(=O)n1Cc1ccc(C(=O)N(C)C)cc1 | -0.79%
58 | CCOc1ccc2nc(N3CCCN(C(=O)Nc4ccccc4C)CC3)c(C#N)cc2c1 | -1.99%
59 | Cn1c(CNC(=O)c2ccccc2F)nnc1SCc1ccc(F)cc1 | -0.026%
60 | COC(=O)c1ccc(CN2C(=O)[C@]3(OCCC=C[C@H]3C)c3c(Br)cccc32)cc1 | -10.3%
61 | N#CCCN(C(=S)Nc1ccc(Cl)c(Cl)c1)C1CCCCC1 | -1.58%
62 | O=C(NCCCn1ccnc1)c1ccccc1F | -0.169%
63 | O=C(Cc1ccc(Cl)cc1)c1ccccc1 | 39.9% (active)
64 | CCN1CCCC1CNC(=O)c1ccc2c(c1)NC(=O)/C(=C\c1ccccc1F)S2 (centres undefined) | -0.637%
65 | CN(C)C(=O)c1cccc(-c2cnc3sc(NCc4ccc5c(c4)OCO5)nn23)c1 | -6.39%
66 | O=C(N[C@H](Cc1ccccc1)C(=O)N1CCCN(Cc2cccs2)CC1)[C@H]1O[C@@H](n2ccc(=O)[nH]c2=O)[C@H](O)[C@@H]1O | 2.26%
67 | Clc1ccc(Nc2nc(-c3cccs3)cs2)nc1 | 25.2%
68 | COc1ccccc1Cc1c(-c2ccc(F)cc2)nc2ccc(C)cn12 | 13%
69 | COc1ccc(CN2CCC(C)(Oc3cccc(F)c3)C2)c2ccccc12 (centres undefined) | -4.58%

Row | SMILES | activation
70 | O=C(COC(=O)c1ccc(O)cc1O)NC(=O)c1ccccc1 | -3.61%
71 | COc1ccc(C(O)c2nc(-c3ccc(OC)nc3)cs2)cc1 (centres undefined) | -2.19%
72 | COc1ccc(N=Nc2ccc(O)c(P(=O)(c3ccccc3)c3ccccc3)c2)cc1 | 1.19%
73 | Cc1cc(NC(=O)COc2ccccc2C#N)no1 | 19%
74 | Cc1cc(OC(=O)NCCc2ccc(F)cc2)ccc1F | 2.45%
75 | CN(C)C(=O)c1ccc(NC(=O)COC(=O)c2cc3c(s2)CCCCC3)cc1 | 0.414%
76 | Cc1cccc(C(=O)C(O)(c2ccccc2)C2CCCCC2=O)c1 (centres undefined) | -5.91%
77 | COc1ccc(OC)c(CN2C(=O)CCC2(C)c2nnnn2Cc2ccccc2)c1 (centres undefined) | -0.624%
78 | COc1cccc(-c2cc(CNC(=O)[C@@H](Cc3ccccc3)NC(=O)[C@H]3O[C@@H](n4cnc(C(N)=O)n4)[C@H](O)[C@@H]3O)no2)c1 | -3.63%
79 | CC(C)Nc1ccc(-n2nc3ccccc3[n+]2[O-])cc1 | 40.2% (active)
80 | O=C(CSC(=S)N1CCCCC1)c1c(F)cccc1F | 58.4% (active)
81 | COc1ccc(Cl)cc1S(=O)(=O)N1CCC(O)(c2ccc(Cl)cc2)CC1 | 61.9% (active)
82 | Brc1ccc(C2CC(c3ccccc3)=Nc3ccccc3N2)cc1 (centres undefined) | 63.6% (active)
83 | COc1ccc(OC)c(NC(=O)C2CCCN2S(=O)(=O)c2ccc3c(c2)CC(C)N3C(C)=O)c1 (centres undefined) | -5.88%
84 | CCOC(=O)c1cc2c(nc1NC(=S)Nc1ccccc1)CC(C)(CC)OC2 (centres undefined) | 9.37%
85 | COC(=O)C(C)Oc1ccc2c(c1)O/C(=C\c1cccc(Br)c1)C2=O (centres undefined) | -0.1%
86 | O=C(c1cc(COc2ccc(F)cc2F)on1)N1CCOCC1 | 12.4%
87 | O=C(NN=Cc1ccco1)C(=O)Nc1ccc(Cl)c([N+](=O)[O-])c1 | -3.58%
88 | Cc1ccc(-c2cnc(C(O)c3cc(Cl)cc(Cl)c3)[nH]2)cc1 (centres undefined) | -5.54%
89 | C=CCc1cccc2cc(C(=O)NC3CCCC3)c(=O)oc12 | -0.536%
